# Screening results (PubChem BioAssay)
# Rows were chosen to be rich in hits. Some 5.5% of all compounds tested hit in one or more screens of this group.
# Integrin act MD: qHTS for Activators of Integrin-Mediated Alleviation for Muscular Dystrophy. Potency, µM (doses to about 38.3 µM), for the others: at the top dose activation, most hits filed as activators. hit rate 0.064% among 350,000. alpha7betagal myoblasts, beta-gal FDG fluorescence, 48 h;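 note: 100% = response of the positive control SU9516; nearly all actives have a fitted effect of over 60% in size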
#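 Alpha7betagal+/- myoblasts (passage 13) were plated 16-24 hr, then exposed to compounds (1:260 dilution of DMSO stock) for 48 hours at 37C. After MPER lysis, β-galactosidase reporter activity was read as FDG fluorescence (ex 480/em 540) after 30 minutes.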
# Mito fusion act: qHTS Assay for Small Molecule Inhibitors of Mitochondrial Division or Activators of Mitochondrial Fusion | S. cerevisiae fusion-defective mutant growth rescue, CellTiterGlo 48 h | Potency, µM (series often up to 46.1 µM), for the others: at the highest dose growth rescue (activation), hits mostly activators | hit rate 0.23% among 320,000; note: % of control where 0% means no effect; nearly all actives have a fitted effect of over 45% in size
#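 Read-out: ATP-based luminescence (CellTiterGlo, 10 min ambient) reporting growth of fusion-defective ts yeast after 48 hours at 37C on glycerol/ethanol YPEG medium in the presence of compound.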
# Chronic BCR inh: qHTS Assay to Find Inhibitors of Chronic Active B-Cell Receptor Signaling. ABC-DLBCL IkBa-CBG/CBR reporter, luminescence ratio, 4 h. Potency, µM (highest dose often 46.1 µM), without a hit: at the highest dose activity change, negative = inhibition, usual class: inhibitors. hit rate 0.05% among 340,000. AID 493014, 2011; active = well fitted inhibition curve with a large enough effect in the signal ratio, with a control signal flat, not every such curve was filed as active; inconclusive = small, poorly fitted or top-dose-only effect, or effect the other way, or a change in a side signal; the % refers to the signal ratio;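 note: plate controls were basal doxycycline-induced cells for no effect and cells given 10 µM MG132 for full effect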
#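 Compounds up to 46 uM were incubated four hours with TMD8 cells whose green CBG68 luciferase is fused to IkappaBalpha; red CBR luminescence normalised the signal, and concentration-effect curves were fitted to fusion, red and ratio data.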
# uPA surface inh: qHTS for Inhibitors of Cell Surface uPA Generation; cell surface uPA generation assay, qHTS; Potency, µM (series often up to 38.3 µM), inactives show top-dose activity change, negative = inhibition, actives largely listed as inhibitors; hit rate 0.31% among 330,000; AID 540303, 2011; active = well fitted inhibition curve with a large enough effect; inconclusive = small, poorly fitted or top-dose-only effect; inactive = no such curve, though single readings can be large or run the other way; tested in mouse RAW 264.7 cells; note: % is set by controls: 0 for no effect and ±100 for the full control effect; nearly all actives have a fitted effect of over 55% in size
# RORg inh: qHTS for inhibitors of ROR gamma transcriptional activity; Nuclear receptor ROR-gamma (Mus musculus), P51450; Drosophila S2 Gal4-RORgamma UAS-luciferase reporter, 20 h; Potency, µM (titrated, usually from 53.6 µM), without a hit: at the top dose activity change, negative = inhibition, actives largely listed as inhibitors; hit rate 5.4% among 310,000; AID 2551, 2010; note: % is set by controls: 0 for no effect and ±100 for the full control effect; nearly all actives have a fitted effect of over 60% in size
# Target sequence (P51450 whole entry, looked up, the tested form may be a part): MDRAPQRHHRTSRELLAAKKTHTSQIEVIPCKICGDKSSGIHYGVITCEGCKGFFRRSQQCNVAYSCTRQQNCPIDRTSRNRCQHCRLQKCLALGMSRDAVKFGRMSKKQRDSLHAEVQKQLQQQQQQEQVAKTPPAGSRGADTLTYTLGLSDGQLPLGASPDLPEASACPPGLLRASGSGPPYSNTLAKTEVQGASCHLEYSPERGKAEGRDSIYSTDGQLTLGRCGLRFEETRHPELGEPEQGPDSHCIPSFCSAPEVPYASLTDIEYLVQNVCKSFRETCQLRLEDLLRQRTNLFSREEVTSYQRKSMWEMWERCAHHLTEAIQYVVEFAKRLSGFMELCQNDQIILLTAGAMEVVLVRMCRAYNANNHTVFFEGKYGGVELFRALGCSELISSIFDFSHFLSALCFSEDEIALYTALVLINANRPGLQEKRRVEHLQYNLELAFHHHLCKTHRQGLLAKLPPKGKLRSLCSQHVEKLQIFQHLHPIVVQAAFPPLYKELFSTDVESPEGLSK
#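 A Gal4/UAS one-hybrid system in insect cells: metallothionein-promoter Gal4–ROR gamma fusion plus Photinus luciferase reporter. Copper sulfate 700 uM final, 20 hr ambient incubation, luminescent detection after 10 min with reagent.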
# VP16 counter: VP16 counterscreen qHTS for inhibitors of ROR gamma transcriptional activity. Potency, µM (doses to about 53.6 µM), without a hit: at the highest dose activity, negative = inhibition, most hits filed as inhibitors. AID 2546, 2010. hit rate 3.5% among 310,000. Drosophila S2 Gal4-VP16 UAS-luciferase, luminescence, 20 h;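 note: Gal4-VP16 expression switched on by copper sulfate through the metallothionein promoter; % is set by controls: 0 for no effect and ±100 for the full control effect; nearly all actives have a fitted effect of over 50% in size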
# Active calls of the source: *; u = inconclusive; x = no result shown; [ ] = dose if it differs, or a comment. Unless noted, calls come from the whole dose curve; as a rule, active = well fitted curve in the direction sought with a large enough effect; inconclusive = small, poorly fitted or top-dose-only effect, or another doubt; inactive = no such curve, though single readings can be large; an effect the other way counts as inactive or inconclusive. Potency is the fitted concentration of half-maximal effect.
SMILES,Integrin act MD,Mito fusion act,Chronic BCR inh,uPA surface inh,RORg inh,VP16 counter
CCCn1nnc(NC(=S)NC(=O)/C=C/c2ccc(Cl)cc2)n1,-22%,0%,-2%,4%,5µM*,-20%
COc1cc(C(Nc2ccccn2)c2ccc3ccc(C)nc3c2O)cc(OC)c1O (stereo unspecified),-50%,-9%,u,-5%,7.1µM*,13µM*
CC(C)(C)c1ccc(/C=N/NC(=O)CN2CCS(=O)(=O)CC2)cc1,-24%,-2%,0%,-1%,-2%,2%
COc1ccc(-n2c(C)cc(C(=O)CN3C(=O)NC4(CCCc5sccc54)C3=O)c2C)cc1 (stereo unspecified),-36%,16%,-6%,11µM*,u,u
Cc1ccc(O)c(NC(=S)NC(=O)/C=C/c2ccccc2)c1,9%,-3%,7%,11%,-15%,9%
S=C(Nc1ccc(Cl)c(Cl)c1)NC1CCCCC1,12%[7.66 µM],23%,u,x,2.5µM*,5.6µM*
C=CC(C1=CC(=O)C(OC)=C(OC)C1=O)c1ccccc1 (stereo unspecified),x,x,x,x,14µM*,7.1µM*
COc1ccc(/C(C)=N/NC(=O)c2ccc(CSc3cccc4cccnc34)cc2)cc1OC,-35%,-19%,-15%,x,16µM*,20%
CSCCC(NC(=O)c1ccccc1Br)C(=O)N1CCN(C/C=C/c2ccccc2)CC1 (stereo unspecified),-76%,x,x,u,x,x
O=C(Nc1nc2ccccc2n1CCN1CCOCC1)c1ccc(Cl)cc1,4%,3%,-8%,-13%,0.4µM*,2.8µM*
Oc1ccc(-c2cn3cc(C(F)(F)F)ccc3n2)cc1,20%,1%,u,-7%,2.2µM*,8.9µM*
Nc1nc2ccc(Oc3ccccc3)cc2s1,3%,20%,u,-3%,u,-21%
Cc1cccc(C(C#N)c2nc3ccccc3nc2C(F)(F)F)c1 (stereo unspecified),22%,x,x,5%,x,x
O=C(CCNC(=O)c1ccc(Cl)cc1)Nc1ccncc1,10%,-6%,0%,-2%,x,x
CCOC(=O)Cc1c(C)nc2c(-c3cccc(Br)c3)c[nH]n2c1=O,u,-2%,2%,-6%,4.5µM*,14µM*
COc1ccccc1CNc1cc(C)ccn1,2.5µM*,-6%,-2%,-5%,-25%[1.91 µM],4%
Cc1cccnc1CN1CCN(Cc2nc(Cc3cccc(F)c3)no2)CC1,0%,-4%,-17%,0%,13µM*,-3%
COc1cccc(NC(=S)NC(=O)/C=C/c2ccc(F)cc2)c1,0%,-12%,0%,-4%,7.1µM*,u
Cn1nccc1C(=O)NC1CCCc2c1cnn2-c1ccc(C(C)(C)C)cc1 (stereo unspecified),0%,-8%,u,-8%,u,2.5µM*
COc1cc(C(=O)NC(=S)Nc2ccccc2N2CCOCC2)cc(OC)c1OC,-5%,2%,u,27%,-16%,-13%
CC1CCC(C(C)C)C(O)C1 (stereo unspecified),x,x,x,x,22%,-4%
O=C(NC(=S)N1CCN(c2ccccc2)CC1)c1ccc(S(=O)(=O)N2CCOCC2)cc1,-6%,2%,0%,-10%,0.71µM*,0.63µM*
S=C(NCc1ccccn1)NN=Cc1ccccn1,-32%,x,x,-10%,x,x
Cc1cc(Cl)ccc1NC(=S)NCc1ccc(F)cc1,-9%,-9%,u,6%,6.3µM*,7.1µM*
CCN1C/C(=N\S(=O)(=O)/N=C2\CN(CC)C(=O)N2CC)N(CC)C1=O,1%,-1%,u,3%,10µM*,-7%
SMILES,Integrin act MD,Mito fusion act,Chronic BCR inh,uPA surface inh,RORg inh,VP16 counter
Cc1sc2ncnc(N3CCN(S(=O)(=O)c4ccc(F)cc4)CC3)c2c1C,u,u,-3%,-10%,-40%,22µM*
COc1cc(OC)c(C2CC(=O)N3CN(C)CSC3=C2C#N)cc1OC (stereo unspecified),10%,-1%,1%,3%,-21%,4%
Cc1ccc(NC(=S)NCc2ccc(Cl)cc2)c(OC(F)F)c1,0%,-10%,-2%,0%,6.3µM*,5µM*
CN(C(=S)NC(=O)C1(C)CC1(Cl)Cl)c1ccccc1 (stereo unspecified),31%,-6%,u,2%,u,u
COc1ccc(/C=N/Nc2ncnc3sc(C)c(C)c23)cc1,23%,-1%,u,5%,u,4.5µM*
CC(/C=C/c1ccco1)=N/NC(=O)c1ccccc1Cl,-16%,0%,u,-3%,u,u
O=[N+]([O-])c1cccc(-c2n[nH]c(=S)n2-c2ccc(Br)cc2)c1,u,2%,5%,3%,10µM*,0%
COc1ccc(/C=C2/C(=O)ON=C2c2ccccc2)cc1OC,-62%,-3%,u,-4%,1%,u
CC(C)NC(=O)c1onc(CSc2ccccc2)c1C(=O)O,2%,2%,u,-2%,-43%,-15%
Cc1ccc(C(=O)N/N=C/C2=Cc3ccccc3OC2C)cc1 (stereo unspecified),16%,u,17%,-19%,3.2µM*,u
Cc1ccc(/C=C/c2nc3ccccc3s2)s1,-5%,-4%,u,-13%,u,10µM*
O=C(N/N=C\c1ccncc1)c1ccc(Br)s1,-15%,0%,-8%,4%,1%,0%
CC(=O)c1ccc(-c2cccc(C3C4C=CCCC4(C)C(=O)N3Cc3ccccc3)c2)cc1 (stereo unspecified),x,x,x,x,-38%,-4%
CCCc1cc(C(=O)N2CCCC(Cc3ccccc3C)(C(=O)OCC)C2)no1 (stereo unspecified),-10%,-2%,-3%,2%,-6%,1%
CCCCC(=O)Nc1ccc(NC(=S)NC(=O)CCCCl)cc1OC,1%,-13%,u,0%,u,u
CS(=O)(=O)N1CCc2cc(S(=O)(=O)NCCNS(=O)(=O)c3ccc4c(c3)CCN4S(C)(=O)=O)ccc21,-6%,9%,-7%,-2%,2%,-4%
